ERK EGF inh – qHTS Assay for Inhibitors of the ERK Signaling Pathway using a Homogeneous Screening Assay; Stimulation with EGF. 130,000 compounds, 0.41% hits. HEK293-V1b, EGF-stimulated phospho-ERK AlphaScreen. Potency, µM (series often up to 11.5 µM), usual class: inhibitors; further: nearly all actives have a fitted effect of over 55% in size
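EGF-stimulated (25 nM, 5 min) phospho-ERK in HEK293 cells stably expressing V1b, cells pretreated 30 min with compound at 37C. Homogeneous AlphaScreen read on lysates.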
pERK EGF inh – Confirmation Concentration-Response Assay for Inhibitors of the ERK Signaling Pathway using a Homogeneous Screening Assay; Stimulation with EGF; Potency, µM (series often up to 57.5 µM), actives largely listed as inhibitors; shares compounds with ERK EGF inh; HEK293 EGF-stimulated ERK phosphorylation, AlphaScreen; 60 compounds, 60% hits
c-Raf inh – Assay for Inhibitors of the ERK Signaling Pathway using a Homogeneous Screening Assay: c-Raf Inhibition; shares compounds with ERK EGF inh; c-Raf kinase inhibition, homogeneous biochemical assay; activity change, negative = inhibition, % at 76.9 µM; 70 tested, under 10 active; AID 1728, 2009
MEK inh – Assay for Inhibitors of the ERK Signaling Pathway using a Homogeneous Screening Assay: MEK Inhibition. shares compounds with ERK EGF inh. homogeneous MEK kinase activity assay, ERK pathway. Potency, µM (doses to about 76.9 µM), most hits filed as inhibitors. 70 tested, under 10 active. AID 1732, 2009
Target sequence (Q02750 whole entry, looked up): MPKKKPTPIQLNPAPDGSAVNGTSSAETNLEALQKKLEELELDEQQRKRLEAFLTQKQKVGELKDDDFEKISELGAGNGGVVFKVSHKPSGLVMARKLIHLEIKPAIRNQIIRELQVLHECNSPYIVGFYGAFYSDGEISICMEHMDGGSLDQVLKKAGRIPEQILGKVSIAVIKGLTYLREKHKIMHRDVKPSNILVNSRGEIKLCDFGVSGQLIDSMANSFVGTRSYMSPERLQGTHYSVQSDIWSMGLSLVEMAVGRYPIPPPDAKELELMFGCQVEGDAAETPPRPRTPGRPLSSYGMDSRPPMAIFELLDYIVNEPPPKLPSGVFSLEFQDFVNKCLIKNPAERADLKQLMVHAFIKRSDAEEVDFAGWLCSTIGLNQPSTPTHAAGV
A number is an active result; . = inactive; ? = inconclusive. The full list was thinned out, with hits kept by preference. The call rests on the fitted dose curve; in most records, active means well fitted curve in the direction sought with a large enough effect; inconclusive means small, poorly fitted or top-dose-only effect, or another doubt; inactive means no such curve, though single readings can be large; an effect the other way counts as inactive or inconclusive.

SMILES	ERK EGF inh	others
Cc1cc2c3c(cccc3n1)C(=O)c1ccccc1-2	.
N#Cc1ccc(-c2csc(NC(=O)c3ccc(N4C(=O)CCC4=O)cc3)n2)cc1	.
CN(C)c1ccc(-c2nc(NC3CCNCC3)c3ccccc3n2)cc1	.
CCCCc1ccc(N/C(N)=N/c2nc(C)cc(C)n2)cc1	18µM
CC1(C(=O)Nc2cccc(S(=O)(=O)N3CCOCC3)c2)Cc2ccccc2C(=O)O1 (configuration not stated)	.
CCc1ccc(NC(=O)C2(C)Cc3ccccc3C(=O)O2)cc1 (configuration not stated)	22µM
CCc1ccc(NC(=O)CSCCN2C(=O)c3ccccc3C2=O)cc1	.
Cc1ccc(OCCOCCN2CCCCC2)c([N+](=O)[O-])c1	.
O=C(c1ccc(-c2cccc(Cl)c2)o1)N1CCN(c2ccc([N+](=O)[O-])cc2)CC1	.
N#CCCCSc1nnnn1-c1cc(C(F)(F)F)cc(C(F)(F)F)c1	.
Nc1ccccc1C(=O)/C=C/c1ccccc1	.
O=C(Nc1nc(-c2ccccc2)cs1)c1ccc(N2CCOCC2)c([N+](=O)[O-])c1	4µM	pERK EGF inh=10µM;c-Raf inh=?;MEK inh=.
CCCCCS(=O)(=O)CCCCCCCCCCn1c(-c2ccc(O)cc2)c(C)c2cc(O)ccc21	14µM
COc1ccc(-c2nc(-c3ccccc3)oc2Nc2c(C)cccc2C)cc1	.
COc1ccc(-c2nc(-c3cccnc3)no2)cc1	.
O=C(c1csnn1)N1CCC2(CCCN(Cc3cc(C(F)(F)F)cc(C(F)(F)F)c3)C2)CC1	.
Cc1ccc(-c2csc(NC(=O)c3cc([N+](=O)[O-])ccc3N3CCOCC3)n2)cc1	.
CN(Cc1ccco1)c1ncnc2ccc(-c3ccc4c(c3)OCO4)cc12	.
O=C(NC(=S)NCCO)c1sc2ccccc2c1Cl	.
O=C(c1ccncc1)N1CCC2(CC1)CN(c1ccc(-c3ccccc3)cc1)C2	.
C=CC1=C(C)C2=NC1=CC1=NC(=CC3=NC(=CC4=NC(=C2)C(C)=C4CCC(=O)O)C(CCC(=O)O)=C3C)C(C=C)=C1C.[Zn]	.
CC(C)(C)C(=O)NC(=S)NNC(=O)c1sc2ccccc2c1Cl	13µM
CN1CCN(c2ccc(C(CC(N)=O)NC(=O)Cc3ccc(Br)cc3)cc2[N+](=O)[O-])CC1 (configuration not stated)	.
COc1cccc2sc(NN)nc12	.
Cc1cc(N2CCCCC2)ccc1[N+](=O)[O-]	.
SMILES	ERK EGF inh	others
O=C(Nc1ccc(Nc2ccccc2)cc1)Nc1ccccc1Cl	28µM
O=C(NNC(=S)NC1CCCCC1)c1sc2ccccc2c1Cl	.
O=C(Nc1ccccc1Cl)Nc1ccccc1Cl	.
C=CC[n+]1ccc(/C=C2\C=Cc3cc(C)ccc3N2CC)c2ccccc21	14µM
Cc1cc(=O)cc2oc3cc(N)c(-c4c(C)cc(O)cc4O)c(C)c3nc1-2	.
O=C(Nc1cccc(F)c1)N1CCC2(CCNCC2)CC1	.
CCNCCCNCCCCNCCCNCC	.
CCC(=O)OC1(C)C(=O)C=C2C=C(CCCNC(=O)OC(C)(C)C)OC=C2C1=O (configuration not stated)	.
Cc1ccc(N/C(N)=N/c2nc(C)cc(C)n2)cc1	.
O=C(Nc1ccccc1)N1CCCC2(CCN(C(=O)c3cccc(F)c3)CC2)C1	.
COc1ccc(NC(NC(=O)c2cccnc2)C(Cl)(Cl)Cl)cc1 (configuration not stated)	.
CCN1/C(=C/c2cc[n+](CCCS(=O)(=O)[O-])c3ccccc23)Sc2ccccc21	.
CC1=C(C(=O)O)N2C(=O)[C@@H](NC(=O)[C@@H](N)c3ccccc3)[C@@H]2SC1	.
CC(C)(C)NC[C@H](O)c1cc(O)cc(O)c1	.
CCCCCC(=O)c1ccc(O)cc1O	.
CC1=NN(c2ccccc2)C(=O)C1c1ccccc1 (configuration not stated)	.
CCN(CC)CCCC(C)Nc1c2ccc(Cl)cc2nc2ccc(OC)cc12 (configuration not stated)	.
CN=c1scc(-c2ccc(OC)cc2)n1/N=C(\C)c1cccnc1	22µM
